tim23-1 inh: growth inhibitors of tim23-1 mutant yeast; S. cerevisiae tim23-1 growth, BacTiter-Glo luminescence, 24 h; inhibition, % at 20 µM; 1.3% of 330,000 active;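 active = growth inhibition of the mutant yeast at or above 50%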;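 also: temperature-sensitive mutant grown at 25 °C; plate controls were DMSO-treated mutant yeast for no effect and medium wells lacking yeast for full effect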
tim10-1 inh: growth inhibitors of tim10-1 mutant yeast; S. cerevisiae tim10-1 ts strain growth, BacTiter-Glo, 24 h; 2.2% of 330,000 active; inhibition, % at 20 µM;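 active = inhibition of at least 40%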;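 also: mutant grown at 25 °C; 0% = DMSO wells with yeast and 100% = wells holding no yeast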
SKKanGAS inh: SKKanGAS growth inhibition; S. pyogenes SKKanGAS, kanamycin growth, BacTiter-Glo, 6 h; inhibition, % at 7.5 µM; 1.3% of 300,000 active;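 active = mean replicate score, as percent of positive control median, at least 50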;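 also: strain carries kanamycin resistance gene driven by streptokinase promoter and grows in 40 µg/ml kanamycin; loss of luminescence reflects streptokinase promoter inhibition or plain growth inhibition; 0% = median of DMSO wells and 100% = positive control at its reference dose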
NALP1 inh: inhibitors of NALP1 inflammasome in yeast. S. cerevisiae NALP1/ASC/caspase-1 growth, X-gal OD620, 72 h. 0.61% of 280,000 active. inhibition, % at 10 µM; in the data active = inhibition mostly above about 24%, no sharp cut-off; inactive = mostly below about 32%
NLRP3 yeast inh: inhibitors of NALP3 inflammasome in yeast | AID 2825 | Yeast reconstituted NLRP3/ASC/caspase-1, beta-gal luminescence, 24 h | inhibition, % at 10 µM | 0.39% of 330,000 active;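 active = inhibition of 50% or more; inactive = inhibition below 50%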;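 also: plate controls were induced DMSO wells for no effect and uninduced yeast grown without galactose for full effect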
TIM10 inh: growth inhibitors of TIM10 yeast strain; S. cerevisiae TIM10 strain growth, BacTiter-Glo luminescence, 24 h; inhibition, % at 10 µM; 1.4% of 330,000 active;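 active = inhibition of 40% or more at the single tested concentration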;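 also: wild-type TIM10 isogenic control strain grown at permissive 25 °C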
NALP3 yeast conf: confirmation of NALP3 inhibitors in yeast; shares compounds with NLRP3 yeast inh; yeast expressing human NALP3, luminescence; inhibition, % at 10 µM; 81% of 1,300 active; in the data active = inhibition above about 48%
Casp1-ASC yeast: counter-screen for NALP3 inhibitors: yeast caspase-1-ASC; shares compounds with NLRP3 yeast inh; yeast expressing Caspase-1-ASC, luminescence counter screen; inhibition, % at 10 µM; 66% of 1,000 active; AID 488784
NALP3 retest: retest-confirmed inhibitor of NALP3 in yeast | shares compounds with NLRP3 yeast inh | yeast expressing human NALP3, luminescence read-out | inhibition, % at 10 µM | 53% of 1,000 active
tim10-1 confirm: tim10-1 yeast growth inhibition, confirmed. inhibition, % at 20 µM. S. cerevisiae tim10-1 ts strain growth, BacTiter-Glo, 24 h. shares compounds with tim10-1 inh. 56% of 7,400 active;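 active = inhibition of yeast growth at or above a set limit in either of two repeat tests at 20 µM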;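 also: tim10-1 mutant grown at permissive 25 °C to find synthetic lethal compounds; 0% = DMSO yeast wells and 100% = medium wells without yeast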
* = called active by the depositor; ? = inconclusive; · = no result given; ! = not confirmed by another sample. An excerpt weighted towards active compounds, which were near 4.9% of everything screened. Rule as the data show it, unless noted: active = inhibition above about 50%; inactive = the rest.

SMILES | tim23-1 inh | tim10-1 inh | SKKanGAS inh | NALP1 inh | NLRP3 yeast inh | TIM10 inh | NALP3 yeast conf | Casp1-ASC yeast | NALP3 retest | others
CCc1nc(SCc2cccnc2)c2c(=O)n(C)c(=O)n(C)c2n1 | 43.9 | -2.0 | -7.3 | · | 53.3* | -6.5 | 67.5* | 58.2* | 47.8
O=C(Nc1nnc(C2CC2)o1)c1ccc(S(=O)(=O)N2CCc3ccccc3C2)cc1 | -17.8 | 28.5 | 9.3 | -22.6 | -4.0 | 17.3 | · | · | ·
CCO[C@@H]1OC(C(=O)NCc2ccccc2)=C[C@H](C2CC2)[C@H]1CCCO | -3.1 | 7.0 | -0.4 | -12.5 | 17.5 | 4.8 | · | · | ·
COc1ccc(S(=O)(=O)N2CCC(C(=O)NCC3CCCCC3)CC2)cc1 | 19.4 | 7.7 | -5.0 | 11.2 | -1.5 | 6.4 | · | · | ·
O=C(Nc1ccccc1)c1cc2ccccc2c(=O)s1 | 15.4 | -12.2 | -7.4 | 23.1 | 58.8* | 18.5 | 10.3 | · | ·
COc1ccccc1NS(=O)(=O)c1ccc(C)c(C(=O)NCCCN2CCCC2=O)c1 | -7.6 | -3.5 | -7.9 | · | 11.4 | 2.7 | · | · | ·
CCC(=O)c1ccc(OCC(=O)OCC(=O)N2c3ccccc3NC(=O)C2(C)C)cc1 | -8.0 | 1.0 | -18.5 | · | 19.8 | -15.4 | · | · | ·
Cc1ccc(C)c(NC(=S)N/N=C2\CCc3ccccc32)c1 | 31.2 | 29.5 | ? | · | 37.8 | 36.6 | · | · | ·
Cc1ccc(N2CCN(S(=O)(=O)c3cccs3)CC2C)cc1 (stereo unspecified) | 46.3 | 17.1 | 15.4 | 35.3 | 55.6* | 7.0 | 57.4* | 57.0* | 50.0
CCCCSc1nc2c(c(C(F)(F)F)c1C#N)CCC2 | -13.0 | 8.0 | 29.8 | -1.7 | 3.6 | -8.2 | · | · | ·
Cc1nn(-c2ccccc2)c(N)c1-c1ccccc1 | 22.9 | 17.1 | 0.8 | 4.2 | 16.7 | -15.1 | · | · | ·
CC(=O)c1c(C)[nH]c(C(=O)OCC(=O)Nc2ccc3c(c2)OCCO3)c1C | 16.8 | 12.3 | · | · | 1.8 | 3.0 | · | · | ·
N#Cc1ccc(C(=O)OCCCc2cc3ccccc3c(=O)o2)cc1 | 14.8 | -27.5 | · | · | 65.6* | -26.1 | 61.2* | 60.8* | 63.1*
COC(=O)C(=Cc1ccccc1[N+](=O)[O-])C(=O)OC | 43.8 | 43.5* | -2.4 | 14.5 | 51.3* | 20.6 | 62.9* | 40.6 | 44.0 | tim10-1 confirm=26.7
Cc1ccc(C(=O)c2no[n+]([O-])c2C(=O)c2ccc(C)cc2)cc1 | 46.6 | 43.7* | 7.0 | 91.3 | 58.9* | 0.5 | 62.6* | 71.7* | 51.8* | tim10-1 confirm=60.0*
O=C(CSc1cccc[n+]1[O-])NC1CCCCC1 | 1.6 | 1.9 | · | · | -1.1 | 5.6 | · | · | ·
N#C/C(=N/Nc1ccc(OC(F)(F)F)cc1)C(N)=S | 26.2 | 47.5* | 114.9* | 6.6 | 85.8* | 25.6 | 96.8* | · | · | tim10-1 confirm=56.5*
CC1(C)C2CC[C@]3(C)C(CC=C4[C@@H]5C[C@@](C)(CO)[C@@H]6C[C@@]5(CC[C@]43C)C(=O)O6)[C@@]2(C)CC[C@@H]1O (stereo partly specified) | -4.4 | -16.9 | 5.8 | · | 55.3* | -30.7 | 57.5* | 27.5 | 30.4
CC[C@]12c3[nH]c4cc(-c5ccco5)ccc4c3CCN1C(=O)[C@@H](CC(=O)NCCCn1ccnc1)C[C@@H]2C(=O)N1CCN(C(=O)c2ccco2)CC1 | 23.1 | -1.5 | · | · | · | -9.3 | · | · | ·
COc1ccc(-c2nnc3ccc(SCC(=O)Nc4nc5ccccc5s4)nn23)cc1OC | -10.3 | -7.4 | 2.3 | 10.8 | -13.3 | -2.0 | · | · | ·
CCOC(=O)CCSc1nc2c(c(C(F)(F)F)c1C#N)CCC2 | 10.1 | 6.4 | -7.0 | 13.4 | 59.7* | -15.9 | 46.9* | 64.3* | 58.7*
NS(=O)(=O)c1ccc(NC(=O)Cc2cccs2)cc1 | 6.3 | 0.6 | 1.2 | 4.9 | 14.3 | -1.0 | · | · | ·
CCOC(=O)C1=C(COCCN)NC(C)=C(C(=O)OC)C1c1ccccc1Cl (stereo unspecified) | 15.3 | 22.0 | 2.0 | · | 52.7*! | 15.3 | 58.8* | 44.0 | 48.6
O=C(NCCC1=CCCCC1)c1ccc([N+](=O)[O-])cc1 | 8.7 | 10.5 | 2.9 | 39.2 | 57.7* | 8.1 | 21.7 | · | ·
O=C(Cc1ccc(Cl)cc1)N1CCc2ccccc2C1 | 12.8 | 12.3 | -0.5 | · | 52.7* | 4.8 | 32.4 | · | ·

Screening data (PubChem)
